Data as given in PubChem BioAssay (NCATS).
Records with an inconclusive call do not appear. Where a call stands in place of a potency, no number is given. Activity calls are given as the source filed them. Calls follow the shape of the dose curve; as a rule, active = well fitted cell-killing curve with a large enough effect; inconclusive = small, poorly fitted or top-dose-only effect, or effect the other way; inactive = no such curve, though single readings can be large or run the other way.

assay: qHTS assay to identify small molecule inhibitors of chordoma cells - UCH-1 (AID 1259355); conditions: UCH-1 chordoma viability, CellTiter-Glo, 48 h, combination, with auranofin plus four topoisomerase inhibitors; series mostly up to 46.1 µM; also: nearly all actives have a fitted effect of over 55% in size
How it was run: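 800 cells/well, overnight attach; compounds pinned at 15 concs, then auranofin/camptothecin/doxorubicin/rubitecan/topotecan combo added; 48hr 37 C, 5% CO2; CellTiter-Glo, 30min RT, luminescence.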
Potency is read from the fitted curve at half-maximal effect.

With `NC1=NCC2c3ccccc3Cc3ccccc3N12` (stereo not drawn) as the compound, how does the Potency read?
The Potency was “inactive”.

For `O=C(O)CCCCCCCC(=O)O`, which Potency is on record?
Its Potency is “inactive”.

Which Potency does the source give for `NC(Cc1ccc(Cl)cc1)C(=O)O` (stereo not drawn) here?
The Potency was “inactive”.

With `CC(C)(Oc1ccc(CCNC(=O)c2ccc(Cl)cc2)cc1)C(=O)O` as the compound, how does the Potency read?
Its Potency is “inactive”.

For `CN(C)CCOC(=O)COc1ccc(Cl)cc1`, which Potency is on record?
Its Potency is “inactive”.

Which Potency does the source give for `CC(N=C(NC#N)Nc1ccncc1)C(C)(C)C` (stereo not drawn) here?
Its Potency is “inactive”.

Which Potency does the source give for `COC(=O)C1=C(C)NC(C)=C(C(=O)OC(C)(C)CN(C)CCC(c2ccccc2)c2ccccc2)C1c1cccc([N+](=O)[O-])c1` (stereo not drawn) here?
The Potency was “inactive”.

For `Cc1cc(C)c(/C=C2\C(=O)Nc3ccccc32)[nH]1`, which Potency is on record?
The Potency was “inactive”.

For `CCn1nc(C(=O)O)c(=O)c2cc3c(cc21)OCO3`, which Potency is on record?
Its Potency is “inactive”.

With `Cc1ccc(S(=O)(=O)NC(=O)NN2CCCCCC2)cc1` as the compound, how does the Potency read?
Its Potency is “inactive”.

Which Potency does the source give for `C[N+](C)(C)CCOC(=O)CCC(=O)OCC[N+](C)(C)C` here?
The Potency was “inactive”.

With `CC(C)(C)NCC(O)c1cc(O)cc(O)c1` (stereo not drawn) as the compound, how does the Potency read?
Its Potency is “inactive”.

For `CC(C)NNC(=O)c1ccncc1`, which Potency is on record?
The Potency was “inactive”.

With `COCCc1ccc(OCC(O)CNC(C)C)cc1` (stereo not drawn) as the compound, how does the Potency read?
Its Potency is “inactive”.

For `Cc1scc2c1N(C(=O)CN1CCN(C)CC1)c1ccccc1NC2=O`, which Potency is on record?
The Potency was “inactive”.

With `CC(=O)[C@]1(O)Cc2c(O)c3c(c(O)c2[C@@H](O[C@H]2C[C@H](N)[C@H](O)[C@H](C)O2)C1)C(=O)c1ccccc1C3=O` as the compound, how does the Potency read?
The Potency was 0.794 µM (active).

Which Potency does the source give for `O=C1CC2(CCCC2)CC(=O)N1CCCCN1CCN(c2ncccn2)CC1` here?
Its Potency is “inactive”.

For `OCCN1CCN(CC/C=C2/c3ccccc3Sc3ccc(C(F)(F)F)cc32)CC1`, which Potency is on record?
Its Potency is “inactive”.

With `C(=C\c1ccccc1)/CN1CCN(C(c2ccccc2)c2ccccc2)CC1` as the compound, how does the Potency read?
The Potency was “inactive”.

Which Potency does the source give for `c1cc(CN2CCCCC2)cc(OCCCNc2nc3ccccc3s2)c1` here?
The Potency was “inactive”.

For `C=CCc1ccccc1OCC(O)CNC(C)C` (stereo not drawn), which Potency is on record?
The Potency was “inactive”.

For `COCCOC(=O)C1=C(C)NC(C)=C(C(=O)OC(C)C)C1c1cccc([N+](=O)[O-])c1` (stereo not drawn), which Potency is on record?
Its Potency is “inactive”.

With `CCCC(C(=O)OCCN(CC)CC)(c1ccccc1)c1ccccc1` as the compound, how does the Potency read?
Its Potency is “inactive”.

For `C[C@]12CC[C@@H]3c4ccc(O)cc4C[C@@H](CCCCCCCCCS(=O)CCCC(F)(F)C(F)(F)F)[C@H]3[C@@H]1CC[C@@H]2O` (stereo partly drawn), which Potency is on record?
The Potency was “inactive”.

With `COc1ccc([C@@H]2Sc3ccccc3N(CCN(C)C)C(=O)[C@@H]2OC(C)=O)cc1` as the compound, how does the Potency read?
The Potency was “inactive”.

Which Potency does the source give for `CCCOc1ccccc1-c1nc2n[nH]nc2c(=O)[nH]1` here?
The Potency was “inactive”.

Which Potency does the source give for `Nc1c2c(nc3ccccc13)CCCC2O` (stereo not drawn) here?
The Potency was “inactive”.

With `CCCCCCCC/C=C\CCCCCCCC(=O)NCc1ccc(O)c(OC)c1` as the compound, how does the Potency read?
The Potency was “inactive”.

Which Potency does the source give for `COc1cc2c(cc1OC)-c1cc(=Nc3c(C)cc(C)cc3C)n(C)c(=O)n1CC2` here?
The Potency was 25.1 µM (active).

For `C#CCN(C)CCCOc1ccc(Cl)cc1Cl`, which Potency is on record?
Its Potency is “inactive”.

With `Cc1nc2c([nH]1)c(=O)n(C)c(=O)n2Cc1ccco1` as the compound, how does the Potency read?
Its Potency is “inactive”.

For `NC(=O)c1cn(Cc2c(F)cccc2F)nn1`, which Potency is on record?
Its Potency is “inactive”.

With `CCn1ccnc1CC1COc2ccccc2O1` (stereo not drawn) as the compound, how does the Potency read?
Its Potency is “inactive”.
